Measurements published in PubChem BioAssay.
Activity calls are given as the source filed them.

Legend:
[1] = test system: PRMT1 (protein arginine N-methyltransferase 1); assay: PRMT1 binders on small-molecule microarrays, primary screen, biochemical, small-molecule microarray, 635 nm fluorescence (AID 1088); details: small-molecule microarray binding, higher = more signal;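 further: binding of Prmt1 protein to compounds spotted on small-molecule microarray slides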
[2] = yeast growth modulation, basal conditions, primary screen, YJM789 clinical isolate, OD600, 24 h (AID 1089);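 further: growth of clinical yeast isolate S. cerevisiae YJM 789 seeded 1000 cells per well; test concentration not given here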; details: S. cerevisiae YJM789 growth, higher = more signal, called active from +8 up or from −8 down
[3] = fission yeast growth modulation, primary screen, strain 972, OD600, 24 h, no modulator (AID 1090);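 further: basal condition with compound alone and no growth modifier present; test concentration not given here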; details: S. pombe 972 growth, higher = more signal, called active from +8 up or from −8 down
[4] = S. cerevisiae growth modulation with rapamycin, primary screen, strain BY4716, OD600, 96 h (AID 1091); details: higher = more signal, called active from +8 up or from −8 down; further: test concentration not given here
[5] = molecular target: Torsin-1A-interacting protein 2 (Homo sapiens) (UniProt Q8NFQ8); assay: LULL1 binders on small-molecule microarray, primary screen, cell lysate, human LULL1 lysate, 635/667 nm fluorescence (AID 1092); details: hLULL1 lysate binding, 635 nm fluorescence, higher = more signal;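 further: probe is lysate of COS7 cells overexpressing human LULL1; score merges per-feature 667 nm fluorescence with signal-to-noise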
Chain of Torsin-1A-interacting protein 2 (Homo sapiens) (Q8NFQ8 whole entry, looked up): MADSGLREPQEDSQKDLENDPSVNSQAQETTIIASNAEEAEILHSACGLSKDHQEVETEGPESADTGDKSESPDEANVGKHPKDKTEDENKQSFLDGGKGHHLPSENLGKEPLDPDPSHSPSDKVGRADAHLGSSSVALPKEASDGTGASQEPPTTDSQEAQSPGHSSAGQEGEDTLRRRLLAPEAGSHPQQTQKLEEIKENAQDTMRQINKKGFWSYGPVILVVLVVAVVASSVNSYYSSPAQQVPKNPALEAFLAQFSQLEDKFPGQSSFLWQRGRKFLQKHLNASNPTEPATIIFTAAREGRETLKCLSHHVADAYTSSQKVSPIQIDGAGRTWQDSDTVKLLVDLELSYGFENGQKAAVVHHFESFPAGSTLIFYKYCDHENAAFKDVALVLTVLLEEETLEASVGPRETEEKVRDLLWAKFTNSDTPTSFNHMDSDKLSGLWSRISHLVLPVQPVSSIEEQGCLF

[6] = E. coli growth modulation, two-sided OD650, primary screen, E. coli filamentation project, strain DRC41, 24 h (AID 1093); details: OD650, 24 h, higher = more signal, called active from +8 up or from −8 down;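 further: MC1000 strain lacking acrAB efflux and sulA so SOS filamentation is blocked; test concentration not given here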
[7] = small-molecule microarray binders of probe aLefty2, primary screen, biochemical, biotinylated probe, 635/667 nm fluorescence (AID 1094); details: higher = more signal;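 further: score merges spot fluorescence near 667 nm with spot signal-to-noise ratio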
[8] = test system: Noggin (protein binding on small-molecule microarray); assay: Noggin binders on small-molecule microarray, primary screen, biochemical, 635/667 nm fluorescence (AID 1095); details: 635 nm fluorescence, higher = more signal;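 further: score merges 667 nm feature fluorescence with signal to noise over triplicate slides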
[9] = molecular target: Neurogenic locus notch homolog protein 3 (Homo sapiens) (UniProt Q9UM47); assay: NOTCH3 binders on small-molecule microarray, primary screen, biochemical, 635/667 nm fluorescence (AID 1096); details: NOTCH3 binding, 635 nm fluorescence, higher = more signal
Chain of Neurogenic locus notch homolog protein 3 (Homo sapiens) (Q9UM47 whole entry, looked up): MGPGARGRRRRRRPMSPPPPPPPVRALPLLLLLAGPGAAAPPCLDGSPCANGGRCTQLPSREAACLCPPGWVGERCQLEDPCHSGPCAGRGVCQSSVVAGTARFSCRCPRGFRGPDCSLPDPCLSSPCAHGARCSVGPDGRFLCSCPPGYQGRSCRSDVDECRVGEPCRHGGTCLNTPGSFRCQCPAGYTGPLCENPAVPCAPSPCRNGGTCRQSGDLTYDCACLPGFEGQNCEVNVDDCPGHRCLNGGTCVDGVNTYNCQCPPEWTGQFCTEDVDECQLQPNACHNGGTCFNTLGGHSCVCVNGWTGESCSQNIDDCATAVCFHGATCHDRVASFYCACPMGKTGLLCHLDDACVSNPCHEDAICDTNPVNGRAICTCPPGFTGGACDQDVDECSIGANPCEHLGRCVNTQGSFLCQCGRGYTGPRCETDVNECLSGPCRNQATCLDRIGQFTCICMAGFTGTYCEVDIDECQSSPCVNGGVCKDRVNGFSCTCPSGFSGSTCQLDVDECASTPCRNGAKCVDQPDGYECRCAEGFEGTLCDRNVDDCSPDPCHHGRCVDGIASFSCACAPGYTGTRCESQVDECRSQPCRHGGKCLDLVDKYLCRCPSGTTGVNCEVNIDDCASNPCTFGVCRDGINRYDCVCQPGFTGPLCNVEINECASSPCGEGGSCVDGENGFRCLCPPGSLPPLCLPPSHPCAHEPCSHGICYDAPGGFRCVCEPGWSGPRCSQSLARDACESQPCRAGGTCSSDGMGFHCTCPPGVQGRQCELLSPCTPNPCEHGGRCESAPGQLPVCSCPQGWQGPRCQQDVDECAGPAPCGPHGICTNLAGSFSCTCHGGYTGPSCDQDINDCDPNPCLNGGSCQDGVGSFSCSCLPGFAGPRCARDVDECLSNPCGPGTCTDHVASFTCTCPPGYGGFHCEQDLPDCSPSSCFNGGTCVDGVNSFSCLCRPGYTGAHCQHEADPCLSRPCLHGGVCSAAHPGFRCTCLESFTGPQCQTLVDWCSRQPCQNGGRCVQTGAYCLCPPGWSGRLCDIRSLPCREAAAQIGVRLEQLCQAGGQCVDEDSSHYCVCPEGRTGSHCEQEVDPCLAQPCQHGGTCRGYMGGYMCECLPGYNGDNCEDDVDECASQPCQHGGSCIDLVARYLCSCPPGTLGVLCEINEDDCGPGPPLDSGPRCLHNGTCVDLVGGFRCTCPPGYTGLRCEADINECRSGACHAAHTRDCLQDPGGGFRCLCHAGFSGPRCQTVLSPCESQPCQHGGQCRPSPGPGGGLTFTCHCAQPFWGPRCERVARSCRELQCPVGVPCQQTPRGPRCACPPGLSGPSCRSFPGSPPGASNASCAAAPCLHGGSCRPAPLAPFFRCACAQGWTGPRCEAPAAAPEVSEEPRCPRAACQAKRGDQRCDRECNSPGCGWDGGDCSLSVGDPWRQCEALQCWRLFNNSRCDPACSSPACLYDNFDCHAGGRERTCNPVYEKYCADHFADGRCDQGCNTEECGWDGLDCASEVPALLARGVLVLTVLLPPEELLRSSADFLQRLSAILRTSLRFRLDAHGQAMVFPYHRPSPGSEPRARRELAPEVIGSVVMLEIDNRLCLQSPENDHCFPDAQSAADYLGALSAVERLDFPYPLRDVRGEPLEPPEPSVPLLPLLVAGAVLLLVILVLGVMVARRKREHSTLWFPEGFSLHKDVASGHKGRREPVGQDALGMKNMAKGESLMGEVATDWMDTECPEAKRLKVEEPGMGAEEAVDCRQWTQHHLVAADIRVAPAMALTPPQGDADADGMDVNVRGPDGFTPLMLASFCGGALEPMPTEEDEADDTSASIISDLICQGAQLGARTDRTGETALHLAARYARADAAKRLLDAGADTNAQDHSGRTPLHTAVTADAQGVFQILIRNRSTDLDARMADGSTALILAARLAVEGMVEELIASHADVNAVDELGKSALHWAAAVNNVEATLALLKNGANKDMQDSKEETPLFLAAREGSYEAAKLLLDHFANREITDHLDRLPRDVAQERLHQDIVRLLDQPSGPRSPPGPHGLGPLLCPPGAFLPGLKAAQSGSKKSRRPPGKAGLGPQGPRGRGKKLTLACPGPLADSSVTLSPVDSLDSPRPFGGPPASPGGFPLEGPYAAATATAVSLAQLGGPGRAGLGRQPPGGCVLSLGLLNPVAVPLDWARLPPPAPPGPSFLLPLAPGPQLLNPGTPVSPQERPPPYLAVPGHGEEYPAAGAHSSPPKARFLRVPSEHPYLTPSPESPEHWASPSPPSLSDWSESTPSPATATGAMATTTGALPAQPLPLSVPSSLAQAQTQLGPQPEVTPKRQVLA

[10] = small-molecule microarray binders of probe aEGFR, primary screen, biochemical, biotinylated probe, 635/667 nm fluorescence (AID 1097); details: higher = more signal;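 further: probe is a biotinylated anti-EGFR antibody binding compounds printed on slides; score combines fluorescence near 667 nm and signal to noise of each spot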

## CCCC[C@@H]1C[C@H]1[C@@H](NC(=O)c1ccco1)c1ccc(Cl)cc1
[1]
  composite z-score: 0.44
[2]
  z-score: 0.622 (inactive)
[3]
  z-score: 0.362 (inactive)
[4]
  z-score: 0.384 (inactive)
[5]
  composite z-score: 2.89
[6]
  z-score: -0.815 (inactive)
[7]
  composite z-score: 0.164
[8]
  composite z-score: -0.576
[9]
  composite z-score: 0.889
[10]
  composite z-score: 0.0271

## CCN(CC)c1ccc(N2CC=CC34O[C@@H]5/C=C\CCCOC(=O)C5[C@H]3C(=O)N(CCO)[C@@H]4C2=O)cc1 (stereo not given in full)
[1]
  composite z-score: 0.0226
[2]
  z-score: 0.0765 (inactive)
[3]
  z-score: -1.11 (inactive)
[4]
  z-score: 0.0541 (inactive)
[5]
  composite z-score: 1.3
[6]
  z-score: 0.557 (inactive)
[7]
  composite z-score: -0.253
[8]
  composite z-score: -0.715
[9]
  composite z-score: -0.162
[10]
  composite z-score: -0.286

## COCCOC(=O)N1C(=O)[C@@]2(c3cc(C#CC4=CCCCC4)ccc31)[C@H](c1ccc(O)cc1)N1[C@H](c3ccccc3)[C@H](c3ccccc3)OC(=O)[C@H]1[C@@H]2C(N)=O
[1]
  composite z-score: 1.56
[2]
  z-score: 0.893 (inactive)
[3]
  z-score: 0.358 (inactive)
[4]
  z-score: 0.918 (inactive)
[5]
  composite z-score: 1.84
[6]
  z-score: -0.603 (inactive)
[7]
  composite z-score: -0.388
[8]
  composite z-score: 1.63
[9]
  composite z-score: 1.1
[10]
  composite z-score: -0.11

## C=CCOC(=O)[C@H]1[C@@H]2C(=O)O[C@@H](c3ccccc3)[C@@H](c3ccccc3)N2[C@@H](c2ccc(OCCOC(=O)[C@H]3C[C@H]4C(=O)N5CCC[C@H]5C(=O)N4[C@H]3c3ccc(O)cc3)cc2)[C@]12C(=O)Nc1ccc(I)cc12
[1]
  composite z-score: 1.53
[2]
  z-score: -0.324 (inactive)
[3]
  z-score: -1.65 (inactive)
[4]
  z-score: 0.0891 (inactive)
[5]
  composite z-score: 3.64
[6]
  z-score: 1.07 (inactive)
[7]
  composite z-score: 1.46
[8]
  composite z-score: 2
[9]
  composite z-score: 1.05
[10]
  composite z-score: 0.993

## CC(=O)NCCCC[C@@H]1NC(=O)[C@@H]2C[C@H](C(=O)NCCCCCCNC(=O)CS)[C@H](c3cccc(OCCO)c3)N2C1=O
[1]
  composite z-score: 1.55
[2]
  z-score: -0.531 (inactive)
[3]
  z-score: -0.507 (inactive)
[4]
  z-score: -0.0963 (inactive)
[5]
  composite z-score: 2.03
[6]
  z-score: -0.329 (inactive)
[7]
  composite z-score: 0.498
[8]
  composite z-score: 0.452
[9]
  composite z-score: 0.249
[10]
  composite z-score: -0.112

## COC(=O)[C@@]1(Cc2ccc(F)cc2)[C@H]2c3cc(C(=O)N(C)C)n(Cc4ccc(S(C)(=O)=O)cc4)c3C[C@H]2CN1C(=O)c1ccccc1
[1]
  composite z-score: -0.213
[2]
  z-score: 0.304 (inactive)
[3]
  z-score: 1.21 (inactive)
[4]
  z-score: 0.147 (inactive)
[5]
  composite z-score: 2.23
[6]
  z-score: 0.321 (inactive)
[7]
  composite z-score: 0.124
[8]
  composite z-score: -0.139
[9]
  composite z-score: 0.49
[10]
  composite z-score: -0.0045

## O=C1OCC=C[C@H]2OC34C=CCN(CCN5CCOCC5)C(=O)[C@H]3N(CCCO)C(=O)[C@@H]4[C@@H]12 (stereo not given in full)
[1]
  composite z-score: -0.102
[2]
  z-score: 0.0736 (inactive)
[3]
  z-score: -0.454 (inactive)
[4]
  z-score: 0.238 (inactive)
[5]
  composite z-score: 0.477
[6]
  z-score: 0.681 (inactive)
[7]
  composite z-score: -0.208
[8]
  composite z-score: 0.219
[9]
  composite z-score: 0.314
[10]
  composite z-score: -0.128

## C#CCN(Cc1ccccc1Br)C(/C=C/c1ccccc1)CO (stereo not given)
[1]
  composite z-score: -0.69
[2]
  z-score: -2.9 (inactive)
[3]
  z-score: -19.4 (active)
[4]
  z-score: 0.934 (inactive)
[5]
  composite z-score: 0.123
[6]
  z-score: 0.556 (inactive)
[7]
  composite z-score: -0.144
[8]
  composite z-score: -0.193
[9]
  composite z-score: -0.598
[10]
  composite z-score: -0.277

## COC(=O)[C@@]1(Cc2ccc(OC)cc2)[C@H]2c3cc(C(=O)N(C)C)n(Cc4cccc5ccccc45)c3C[C@H]2CN1C(=O)c1ccccc1
[1]
  composite z-score: 0.219
[2]
  z-score: -0.386 (inactive)
[3]
  z-score: 0.514 (inactive)
[4]
  z-score: 1.46 (inactive)
[5]
  composite z-score: 2.78
[6]
  z-score: -0.223 (inactive)
[7]
  composite z-score: 1.07
[8]
  composite z-score: 0.841
[9]
  composite z-score: 0.481
[10]
  composite z-score: 0.92

## COC(=O)[C@@]1(Cc2ccc(F)cc2)[C@@H]2[C@@H](CC(=O)[C@H]2CC(=O)C(=O)N(C)C)CN1C(=O)c1ccccc1
[1]
  composite z-score: 0.781
[2]
  z-score: 0.658 (inactive)
[3]
  z-score: 2.12 (inactive)
[4]
  z-score: 2.7 (inactive)
[5]
  composite z-score: 2.43
[6]
  z-score: -0.874 (inactive)
[7]
  composite z-score: 0.288
[8]
  composite z-score: 0.221
[9]
  composite z-score: 1.08
[10]
  composite z-score: 0.4

## COCCOC(=O)N1C(=O)[C@@]2(c3cc(C#CC4=CCCCC4)ccc31)[C@H](C(N)=O)[C@H]1C(=O)O[C@H](c3ccccc3)[C@H](c3ccccc3)N1[C@@H]2c1ccc(OCCO)cc1
[1]
  composite z-score: 1.54
[2]
  z-score: 1.44 (inactive)
[3]
  z-score: 1.28 (inactive)
[4]
  z-score: 3.59 (inactive)
[5]
  composite z-score: 1.6
[6]
  z-score: -0.385 (inactive)
[7]
  composite z-score: -0.399
[8]
  composite z-score: 0.904
[9]
  composite z-score: 1.01
[10]
  composite z-score: -0.238

## O=C1NC(=O)C2C1C=CC(C(O)C(c1ccccc1)c1ccccc1)N2Nc1ccc(Cl)cc1Cl (stereo not given)
[1]
  composite z-score: 0.532
[2]
  z-score: -0.111 (inactive)
[3]
  z-score: -0.767 (inactive)
[4]
  z-score: 1.5 (inactive)
[5]
  composite z-score: 2.86
[6]
  z-score: -1.27 (inactive)
[7]
  composite z-score: 0.185
[8]
  composite z-score: 0.561
[9]
  composite z-score: 0.982
[10]
  composite z-score: -0.0267

## COCCOC(=O)N1C(=O)[C@@]2(c3cc(C#Cc4ccc(OC)cc4)ccc31)[C@H](c1ccc(O)cc1)N1[C@H](c3ccccc3)[C@H](c3ccccc3)OC(=O)[C@H]1[C@@H]2C(=O)NC[C@H](O)c1ccccc1
[1]
  composite z-score: 1.54
[2]
  z-score: 1.5 (inactive)
[3]
  z-score: 0.217 (inactive)
[4]
  z-score: 2.82 (inactive)
[5]
  composite z-score: 2.16
[6]
  z-score: 0.873 (inactive)
[7]
  composite z-score: -0.09
[8]
  composite z-score: 1.48
[9]
  composite z-score: 1.08
[10]
  composite z-score: 0.0209

## CCOC(=O)[C@H]1C/C=C/C[C@H](C(=O)OCC)C(=O)O[C@H]2[C@@H](OC)O[C@H](CO)[C@@H](OC(=O)Nc3cccc(F)c3)[C@@H]2OC1=O
[1]
  composite z-score: 1.11
[2]
  z-score: 1.52 (inactive)
[3]
  z-score: 0.268 (inactive)
[4]
  z-score: 22.2 (active)
[5]
  composite z-score: 2.94
[6]
  z-score: -0.168 (inactive)
[7]
  composite z-score: -0.162
[8]
  composite z-score: 0.719
[9]
  composite z-score: 1.02
[10]
  composite z-score: -0.2
